Compounds with a hit are over-represented: about 2.9% of the library has one in this group of screens.
EPAC2 ant val – validation of human EPAC2 antagonists; Q8WZA2; EPAC2 Rap1B BODIPY-GDP exchange, fluorescence; Potency, µM (doses to about 112 µM), without a hit: at the top dose activity, negative = inhibition, hits mostly inhibitors; 16,000 compounds, 1.7% hits;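 also: 100% = activation by cAMP agonist control; nearly all actives have a fitted effect of over 40% in size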
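Normalized against a 6.5 mM cAMP agonist control, compounds were tested on 100 nM EPAC2 exchanging Rap1B-bound BODIPY-GDP (250 nM) for 50 uM GDP. Fluorescence drop (ex 480, em 540 nm) was tracked at room temperature over 30 min at 5-min intervals.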
EPAC1 agonist – validation of human EPAC1 agonists; 16,000 compounds, 1% hits; Potency, µM, for the others: max response, positive = active, most hits filed as activators; EPAC1 Rap1b BODIPY-GDP exchange, fluorescence; also: nearly all actives have a fitted effect of over 70% in size
Active calls of the source: *; ? = inconclusive; ! = not confirmed by another sample. Calls follow the shape of the dose curve; as a rule, active = well fitted curve in the direction sought with a large enough effect; inconclusive = small, poorly fitted or top-dose-only effect, or another doubt; inactive = no such curve, though single readings can be large; an effect the other way counts as inactive or inconclusive. Unless noted, % is scaled to controls: 0 for no effect and ±100 for the full control effect; potency is read from the fitted curve at half-maximal effect.

SMILES	EPAC2 ant val	EPAC1 agonist
COc1cc2cc3c4c(cc(OC)c(OC)c4c2cc1OC)CCN3C	50µM*	?
COc1cc(=O)n2c(c1C(=O)NCc1ccco1)CCN(C(=O)c1c(F)ccc(F)c1F)CC2	-14%	-11%
COCCn1c(=O)c(-c2ccccc2)nc2cnc(Nc3ccccc3)nc21	-15%	-14%
CC(=O)[C@@]1(O)CC[C@H]2[C@@H]3C=C(Cl)C4=CC(=O)CC[C@]4(C)[C@H]3CC[C@@]21C	13%	3%
COc1ccc2cc(CNC3CCS(=O)(=O)C3)c(-c3ccc(OC)c(OC)c3)nc2c1 (centres undefined)	-8%	4%
COc1ccc(-c2nc3cc(F)ccc3cc2CN(C(=O)c2cccc(OC)c2)C2CC2)cc1	1%	-1%
C=Nc1ccc(/C=C/c2ccnc3ccccc23)cc1	28%	100µM*
COc1c(-c2ccccc2)oc2c(ccc3occc32)c1=O	4.5µM*	?
Cc1cc(NC(=O)Nc2ccc3c(ccn3C)c2)sn1	?	2%
C#C[C@]1(OC(C)=O)CCC2C3CCC4=CC(=O)CCC4C3CC[C@]21C (some centres undefined)	79µM*	16%
CCCCCCCCCCCCCCCCCCN(CCCCCCCCCCCCCCCCCC)c1ccc(/C=C/c2ccnc3ccccc23)cc1	-27%	-17%
COC(=O)C1CCCCN1Cc1nc(N2CCCN(C(C)=O)CC2)c2ccccc2n1 (centres undefined)	-1%	-4%
COc1ccccc1C(=O)Nc1cccc(N2CCC(NCc3cnn(-c4ccccc4)n3)CC2)c1	-9%	11%
CO[C@@H]1[C@H](OC(=O)/C=C/C=C/C=C/C=C/C(=O)O)CC[C@]2(CO2)[C@H]1[C@@]1(C)O[C@@H]1CC=C(C)C	-4%	-25%
O=c1c(-c2cc(F)cc(F)c2)nc2cncnc2n1Cc1ccccc1Cl	-13%	?
COc1ccc(CNc2nc(-c3ccc4c(c3)OCO4)nc3ccccc23)c(OC)c1	-15%	112µM*
CSc1ccccc1C(=O)NCc1nc(-c2cccc(NC(=O)c3ccoc3C)c2)oc1C	-26%	9%
COc1ncc2nc(-c3cccs3)c(=O)n(Cc3cccs3)c2n1	-18%	?
CC(=O)N1CCC2(CCCN(C(c3ccccc3)c3ccccc3)C2)CC1	32µM*	-25%
O=C(NCCc1nnc2n1CCN(Cc1ccsc1)CC2)c1ccc(F)cc1	-4%	-3%
COC(=O)C1=C(C)NC(C)=C(C(=O)O[C@@H]2CCCN(Cc3ccccc3)C2)[C@@H]1c1cccc([N+](=O)[O-])c1	-25%	?
CC(C)C[C@H](NC(=O)[C@@H](COC(C)(C)C)NC(=O)[C@H](Cc1ccc(O)cc1)NC(=O)[C@H](CO)NC(=O)[C@H](Cc1c[nH]c2ccccc12)NC(=O)[C@H](Cc1cnc[nH]1)NC(=O)[C@@H]1CCC(=O)N1)C(=O)N[C@@H](CCCN=C(N)N)C(=O)N1CCC[C@H]1C(=O)NNC(N)=O	0%	-11%
Nc1ncnc2c1nc(Br)n2[C@@H]1O[C@H]2COP(=O)(O)O[C@@H]2[C@@H]1O	1.3µM*	?
COc1ccccc1CNc1ccnc(-c2ccc3c(c2)OCO3)n1	?	100µM*
O=C(c1cnccn1)N1CCC[C@@]2(CCN(c3cccc(-c4ccccc4)c3)C2)C1	?	100µM*
SMILES	EPAC2 ant val	EPAC1 agonist
OC1(c2ccc3c(c2)CN(Cc2nccs2)CCO3)CCN(c2ccccc2F)CC1	-20%	?
CC(=O)N1CCC2(CC1)CCN(C(c1ccccc1)c1ccccc1)CC2	-30%	-63%
CCc1nc(CN2CCOc3ccc(C(O)C4CCCCC4)cc3C2)c(C)[nH]1 (centres undefined)	-15%	-4%
COc1ccc2[nH]cc(CCNc3ncnc4ccc(-c5ccccc5C#N)cc34)c2c1	-21%	112µM*
Cn1cc(-c2nc3cnc(N4CCOCC4)nc3n(CCC#N)c2=O)c2ccccc21	12%	112µM*
CC(=O)c1ccc(F)c(-c2cc(C)cc3c2OC(CNC(=O)Cc2ccc4c(c2)OCO4)C3)c1 (centres undefined)	?	19%
CC(=O)c1ccc(F)c(-c2cc(C)cc3c2OC(CNC(=O)c2csc(C)n2)C3)c1 (centres undefined)	-32%	8%
COc1ccc(C(=O)c2ccccc2O)c(O)c1	45µM*!	-4%
CC(C)=CCC/C(C)=C/CC/C(C)=C/CO	45µM*!	-16%
CN(C)c1ncc2nc(-c3ccc(F)cc3)c(=O)n(CCc3ccccc3)c2n1	-3%	-38%
COc1ccc(-c2c(-c3ccc4c(c3)OCO4)noc2-c2ccsc2)cn1	?	-5%
CC(C)(C=O)Cc1cc(C(C)(C)C)c(O)c(C(C)(C)C)c1	?	5%
COc1ccccc1C1CN(Cc2c(C)nc3sccn23)Cc2ccccc2O1 (centres undefined)	-14%	13%
CN1CCN(c2ncc3nc(-c4cccs4)c(=O)n(Cc4cccs4)c3n2)CC1	4%	-12%
CC1=C(/C=C/C(C)=C/C=C/C(C)=C/C=C/C=C(C)/C=C/C=C(C)/C=C/C2=C(C)C[C@@H](O)CC2(C)C)C(C)(C)C[C@H](O)C1	28%	-24%
C=CC(C)(C)c1[nH]c2ccccc2c1C1=C(O)C(=O)C(c2c[nH]c3c(CC=C(C)C)cccc23)=C(O)C1=O	45µM*	-14%
CC[C@H]1OC(=O)[C@H](C)[C@@H](O[C@H]2C[C@@](C)(OC)[C@@H](O)[C@H](C)O2)[C@H](C)[C@@H](O[C@@H]2O[C@H](C)C[C@H](N(C)C)[C@H]2O)[C@](C)(O)C[C@H](C)C(=NOCOCCOC)[C@H](C)[C@@H](O)[C@]1(C)O	14%	8%
CC[C@]1(c2ncc[nH]2)Cc2ccccc2O1	16µM*	6%
CC(C)CCC[C@@H](C)[C@H]1CC(=O)C2=C3CC[C@H]4C[C@@H](O)CC[C@]4(C)[C@H]3CC[C@@]21C	5%	-32%
CCCc1nc(C(C)(C)O)c(C(=O)OCc2oc(=O)oc2C)n1Cc1ccc(-c2ccccc2-c2nn[nH]n2)cc1	-20%	-19%
COc1ccc2[nH]cc(CCNc3ccnc(-c4ccc(N(C)C)cc4)n3)c2c1	-27%	?
COC(=O)c1c(OC)cc2c(c1C)Oc1c(Cl)c(O)c(Cl)c(C)c1C(=O)O2	4.5µM*	-78%
COc1cccc(Nc2ncc3nc(C)c(=O)n(C[C@H]4CCCO4)c3n2)c1	-11%	6%
CC(CN1c2ccccc2Sc2cccnc21)N(C)C (centres undefined)	16%	-16%
COC(=O)C1=C(C)NC(C)=C(C(=O)OCCCN2CCC(c3ccccc3)(c3ccccc3)CC2)[C@H]1c1cccc([N+](=O)[O-])c1	?	13%
SMILES	EPAC2 ant val	EPAC1 agonist
CC(C)(CO)Cc1cc(C(C)(C)C)c(O)c(C(C)(C)C)c1	56µM*!	4%
COc1ccc(/C=C/C(=O)c2cc(O)ccc2O)cc1	?	9%
COc1cccc(Nc2ncc3nc(-c4cn(C)c5ccccc45)c(=O)n(C[C@H]4CCCO4)c3n2)c1	9%	112µM*
CN(C)c1ccc(C(=C2C=CC(=[N+](C)C)C=C2)c2c(O)c(S(=O)(=O)[O-])cc3cc(S(=O)(=O)O)ccc23)cc1	56µM*	-36%
Nc1ncnc2c1nc(Br)n2[C@H]1O[C@H]2COP(=O)(O)O[C@H]2[C@@H]1O	3.5µM*	1.1µM*
Cc1nc(C)c(C(=O)NCc2nc(-c3cccc(NC(=O)c4ccccn4)c3)oc2C)s1	-17%	-2%
